Most compounds without a hit are left out; they make up all but 19% or so of the library.
Chronic BCR inh – qHTS Assay to Find Inhibitors of Chronic Active B-Cell Receptor Signaling. ABC-DLBCL IkBa-CBG/CBR reporter, luminescence ratio, 4 h. Potency, µM (top dose mostly 46.1 µM), for inactives: top-dose activity change, negative = inhibition, hits mostly inhibitors. actives 0.05% (n = 340,000); active = well fitted inhibition curve with a large enough effect in the signal ratio, with a control signal flat, not every such curve was filed as active; inconclusive = small, poorly fitted or top-dose-only effect, or effect the other way, or a change in a side signal; the % refers to the signal ratio;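 note: potency is the fitted concentration of half-maximal effect; plate controls were basal doxycycline-induced cells for no effect and cells given 10 µM MG132 for full effect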
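Doxycycline induced both beetle luciferases in TMD8 lymphoma cells; IKK-driven degradation limits the IkappaBalpha-fused green signal, while red luminescence normalises for cell number and nonspecific effects. Compounds tested up to 46 uM, 4 hrs.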
TDP1 cell noCPT – qHTS for Inhibitors of human tyrosyl-DNA phosphodiesterase 1 (TDP1): qHTS in cells in absence of CPT. DT40 Tdp1-/- hTDP1 cells, no CPT, ATP luminescence, 48 h. actives 15% (n = 420,000). Potency, µM (series often up to 46.2 µM), inactives show at the top dose activity change, negative = growth inhibition, most hits filed as inhibitors. AID 686978, 2013; note: potency is the fitted concentration of half-maximal effect; % is set by controls: 0 for no effect and ±100 for the full control effect; nearly all actives have a fitted effect of over 55% in size
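Seeded 400 DT40-hTDP1 cells/well (vehicle DMSO, no 20 nM CPT); pinned compounds; ≥48 hr at 37 °C; CellTiter-Glo luminescence as viability measure.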
SW480 rereplic – A quantitative high throughput screen for small molecules that induce DNA re-replication in SW480 colon adenocarcinoma cells; AID 624297, 2012; Potency, µM (highest dose often 46.1 µM), without a hit: at the highest dose re-replication activation, hits mostly activators; SW480 DNA re-replication, Hoechst DNA content imaging, 48 h; actives 1.8% (n = 340,000); note: potency is the fitted concentration of half-maximal effect; % of control where 0% means no effect; nearly all actives have a fitted effect of over 55% in size
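Image-based read-out: total Hoechst fluorescence of nuclei (405 nm excitation, 500-530 nm emission), with hits raising the fraction of high-intensity nuclei. SW480 colon cells incubated 48 hr with compounds at 37 C.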
IL-1B inflam inh – qHTS for Inhibitors of Inflammasome Signaling: IL-1-beta AlphaLISA Primary Screen. THP-1 LPS/ATP IL-1B secretion, AlphaLISA, 16 h; stronger effect = lower value. activity change, % at 57.5 µM. actives 4.7% (n = 360,000). AID 743279, 2014; in the data active = activity change below about -50%; inconclusive = mostly about -30% to -49%; note: % is set by controls: 0 for no effect and ±100 for the full control effect
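Secreted IL-1B measured by AlphaLISA bead assay after 16 h compound exposure of THP-1 cells; compounds (final up to 57.5 uM) added 1 h before LPS (250 ng/mL) and ATP (1.25 mM) stimulation; lower signal means less secretion.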
MCF10A rereplic – A quantitative high throughput screen for small molecules that induce DNA re-replication in MCF 10a normal breast cells; MCF 10A DNA re-replication, Hoechst nuclear intensity, 48 h; Potency, µM (doses to about 46.1 µM), for inactives: at the highest dose activity, positive = re-replication, usual class: activators; actives 2.9% (n = 350,000); AID 624296, 2012; note: potency is the fitted concentration of half-maximal effect; % of control where 0% means no effect; nearly all actives have a fitted effect of over 50% in size
DT40 TDP1 CPT – qHTS for Inhibitors of human tyrosyl-DNA phosphodiesterase 1 (TDP1): qHTS in cells in presence of CPT | chicken DT40 Tdp1-/-;hTDP1 cells + 20 nM CPT, ATP luminescence, 48 h | Potency, µM (top dose mostly 46.2 µM), inactives show at the top dose activity change, negative = growth inhibition, most hits filed as inhibitors | actives 12% (n = 420,000) | AID 686979, 2013; note: potency is the fitted concentration of half-maximal effect; % is set by controls: 0 for no effect and ±100 for the full control effect; nearly all actives have a fitted effect of over 55% in size
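Chicken DT40 Tdp1-/- cells complemented with human TDP1, 400 cells/well, exposed to compounds plus 20 nM camptothecin for at least 48 h at 37 C; viability read as ATP content by CellTiter-Glo luminescence.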
Numbers without * were called inactive; ? = inconclusive; nt = not tested or not shown; ! = a repeat was not active; [ ] = remark or other dose. Unless noted, calls come from the whole dose curve; as a rule, active = well fitted curve in the direction sought with a large enough effect; inconclusive = small, poorly fitted or top-dose-only effect, or another doubt; inactive = no such curve, though single readings can be large; an effect the other way counts as inactive or inconclusive.

SMILES	Chronic BCR inh	TDP1 cell noCPT	SW480 rereplic	IL-1B inflam inh	MCF10A rereplic	DT40 TDP1 CPT
O=C(N/N=C/c1sc2ccccc2c1O)c1ccccc1	?	0.651µM*	2.59µM*	51.3	?	0.92µM*
CC1CCc2c(sc3ncnc(NS(=O)(=O)c4cccs4)c23)C1 (configuration not stated)	10.3%	-7.9%	-5.7%	19.1	?	-18.7%
OC(Cc1ccncc1)(c1ccccc1)c1ccccc1	-11.0%	?	-1.5%	5.7	28.9%	?
CCc1ccc(-c2cc(C)no2)cc1S(=O)(=O)N1CCN(c2cc(C)ccc2C)CC1	7.4%	16.4µM*	-33.6%	-8.7	-7.5%	?
CCN(CC(=O)Nc1c(F)cccc1F)C(=O)CCCN1C(=O)c2cccc3cccc(c23)C1=O	nt	?	nt	-50.9*	nt	?
COc1cccc(-n2sc3c(c2=S)-c2cc(OC)ccc2NC3(C)C)c1	0.8%	?	?	-22.8	?	?
CC(C)c1ccc(S(=O)(=O)c2nnn3c2nc(N2CCCC2)c2sccc23)cc1	nt	10.5%	nt	nt	nt	24.3%
CCC(=O)N1CCN(c2ccc(NC(=O)c3ccc([N+](=O)[O-])o3)cc2)CC1	?	20.6µM*	-0.4%	-102.6*	11.0%	4.61µM*
Cc1nn(C)c(C)c1S(=O)(=O)N(CC(=O)N1CCN(c2ccccc2)CC1)c1ccc(C(C)C)cc1	nt	16.4µM*	nt	nt	nt	16.4µM*
Cc1ccc(CN2CCN(C3CCN(S(=O)(=O)N(C)C)CC3)C(=O)C2=O)cc1	nt	10.3%	nt	nt	nt	2.1%
COc1cc2cc(C(=O)Nc3ccccc3)c(N)nc2cc1OC	-3.3%	20.6µM*	16.9%	?	?	?
CN(C)c1ccc(N=C/C=C2\N(C)c3ccccc3C2(C)C)cc1	?	4.11µM*	3.7%	-89.1*	?	5.17µM*
CC(=NCCc1c(C)[nH]c2ccc(OCc3ccccc3)cc12)C1=C(O)CC(c2ccccc2)CC1=O (configuration not stated)	3.3%	?	2.3%	9.0	1.0%	?
O=c1c2cc3c(nc2[nH]c(=S)n1-c1ccccc1)CCCC3	?	0.8%	-4.4%	35.4	0.0%	-3.4%
CCCOC(=O)c1cccc(NC(=O)c2cccnc2)c1	-3.6%	5.8µM*	-0.5%	-4.6	6.2%	9.2µM*
OCC1OC(n2cnc3c(NCCc4ccccc4)ncnc32)C(O)C1O (configuration not stated)	nt	-10.8%	-68.7%	-11.4	-12.3%	5.6%
CC(C)c1csc(CN2CCC(C(=O)Nc3cccc(-c4ccco4)c3)CC2)n1	nt	18.4µM*	nt	-27.7	nt	?
O=c1c2ccccc2nc(-c2ccccc2)n1Cc1ccc(Cl)cc1	?	?	9.8%	-11.8	18.4µM*	?
CCOC(=O)c1nnn(-c2ccccc2)c1C	-5.2%	-11.3%	5.6%	-19.8	3.2%	-4.3%
CC1CC(C)CN(C(=O)C(C)N2CCN(S(=O)(=O)c3cccs3)CC2)C1 (configuration not stated)	-1.3%	-7.0%	-3.3%	1.7	-1.0%	-29.9%
CCOc1ccc(NC(=O)CSc2nc(=O)n(CCCN3CCOCC3)c3c2CCC3)cc1	-3.5%	4.7%	-3.4%	-4.0	3.7%	5.4%
COc1ccccc1N1CCN(/N=C/C(Cl)=C/c2ccccc2)CC1	1.0%	16.4µM*	-1.0%	?	?	25.9µM*
COc1ccc(C2c3[nH]c4ccccc4c3C[C@H]3C(=O)N(c4ccccc4C(=O)NCCN4CCOCC4)C(=O)N23)cc1 (some centres not stated)	3.3%	?	2.0%	-0.6	-15.0%	23.1µM*
Cc1cc([N+](=O)[O-])ccc1NC(=O)C(C)NC1CCCCC1 (configuration not stated)	4.3%	-22.0%	5.8%	?	0.5%	-3.6%
O=C(c1cc(S(=O)(=O)N2CCOCC2)ccc1F)N1CCCc2ccccc21	?	?	-3.4%	24.2	-6.7%	?
SMILES	Chronic BCR inh	TDP1 cell noCPT	SW480 rereplic	IL-1B inflam inh	MCF10A rereplic	DT40 TDP1 CPT
Cc1[nH]c2ccccc2c1CCN(Cc1cccnc1)C(=S)Nc1cccc(F)c1	?	?	0.0%	-70.2*	14.7%	?
Cc1ccccc1NC(=S)NNC(=O)c1csc2c1CCC(C)C2 (configuration not stated)	?	?	?	?	15.8%	?
COC(=O)C1=CN(c2c(C)cc(C)cc2C)C(N)=C(C#N)C1c1ccccc1 (configuration not stated)	nt	?	nt	-13.1	nt	?
Cc1ccccc1CSc1nc2n(n1)C(c1cccs1)C1=C(CCCC1=O)N2 (configuration not stated)	?	18.4µM*	?	?	25.9µM*	20.6µM*
Cc1ccc(-n2nnnc2-c2cccnc2)cc1	-4.7%	6.6%	-21.1%	0.2	-2.4%	-8.3%
CC(C)c1ccc(NC(=O)COC(=O)c2cc(=O)[nH]c3ccccc23)cc1	-2.8%	18.4%	-22.9%	2.4	5.4%	-1.4%
Cc1ccc(CN2CC(N3CCN(C)CC3)CS2(=O)=O)cc1 (configuration not stated)	nt	5.6%	nt	-1.0	nt	-1.0%
Cc1nc(N)nc(N)c1-c1ccc(Cl)c(Cl)c1	nt	0.164µM*	12.8%	-10.9	28.0%	0.259µM*
CN(CC(=O)Nc1ccccc1-c1ccccc1)Cc1ccccc1Cl	7.8%	?	-76.3%	-9.1	?	?
CC[C@H]1OC(=O)[C@H](C)[C@@H](O[C@H]2C[C@@](C)(OC)[C@@H](O)[C@H](C)O2)C(C)[C@@H](O[C@@H]2O[C@H](C)C[C@H](N(C)C)[C@@H]2O)[C@](C)(OC)C[C@@H](C)C(=O)[C@H](C)[C@@H](O)[C@]1(C)O (some centres not stated)	nt	nt	-0.8%	nt	-2.3%	nt
C/C(=N\NC(=O)C(C)Sc1ccccc1)c1ccc([N+](=O)[O-])cc1 (configuration not stated)	?	4.11µM*	0.9%	40.8	-1.3%	?
CCCn1nc(NC(=O)CC)c2cc3cccc(C)c3nc21	8.3%	?	16.4µM*	-8.7	1.8%	-23.3%
O=c1c2ccccc2ncn1C1CCCCC1	nt	-0.2%	-2.5%	-10.3	22.7%	-2.3%
